In PubChem BioAssay (EPA / NIEHS) one finds outcome and AC50 data, which are given here for 5 compounds.

Inconclusive results are not listed. The source made the active and inactive calls. Rule for the calls, unless noted: active = hit-call score of the fitted dose curve at least 0.9, where 1 is the maximum; inconclusive = response in the unintended direction; inactive = score below 0.9.

Assay [1] can be described thus: ATG_GRE_CIS: Attagene CIS-FACTORIAL HepG2 Assay for human Glucocorticoid Response Elements (GRE) (AID 2282947; active = hit-call score of the fitted dose curve at least 0.9, where 1 is the maximum; inactive = score below 0.9). The settings on record: HepG2 GRE cis-reporter, Attagene multiplex mRNA; actives raise or lower the signal. The essentials:
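HepG2, transient cis-reporter transfection, 24 h. Reporter mRNA: RT-PCR then CE, fluorescence. Fit both directions vs DMSO.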

The nature of assay [2]: ATG_PBREM_CIS: Attagene CIS-FACTORIAL HepG2 Assay for human Phenobarbital-responsive Enhancer Module (PBREM) (AID 2282955; active = hit-call score of the fitted dose curve at least 0.9, where 1 is the maximum; inactive = score below 0.9). The following applies: HepG2 PBREM cis-reporter, Attagene multiplexed transcription; actives raise or lower the signal. The essentials:
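Multiplexed cis-reporter readout in human hepatoma HepG2 cells; PBREM-regulated transcript quantified after 24 h exposure by fluorescent RT-PCR fragment analysis. Signal changes up or down fitted relative to DMSO.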

Assay [3] in a line: ATG_RORE_CIS: Attagene CIS-FACTORIAL HepG2 Assay for human RAR-related Orphan Receptor Element (RORE) (AID 2282959; active = hit-call score of the fitted dose curve at least 0.9, where 1 is the maximum; inactive = score below 0.9). The settings on record: HepG2 Attagene cis-factorial RORE reporter, mRNA; actives raise or lower the signal. A digest of the protocol:
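Transfect HepG2 with MRTUs; treat 24 h; extract RNA; RT with oligo(dT); PCR with reporter-specific primers; 6-FAM primer extension; HpaI digest 2 h at 37 C; capillary electrophoresis. Fit vs DMSO, bidirectional.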

For assay [4], the target named is Transcription factor Sp1 (Homo sapiens) (UniProt P08047). Nature of the assay: ATG_Sp1_CIS: Attagene CIS-FACTORIAL HepG2 Assay for human Specificity Protein 1 (Sp1) (AID 2282961; active = hit-call score of the fitted dose curve at least 0.9, where 1 is the maximum; inactive = score below 0.9). The following applies: HepG2 Sp1 cis-reporter transcription, actives raise or lower the signal. A digest of the protocol:
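Chemicals are dosed onto HepG2 cells transfected with multiple cis-promoter reporter constructs, and after 24 h reporter RNA is reverse-transcribed, PCR-amplified and resolved by capillary electrophoresis for fluorescence quantitation; activity is scored up or down against DMSO.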

The target in assay [5] is Signal transducer and activator of transcription 3 (Homo sapiens) (UniProt P40763). Nature of the assay: ATG_STAT3_CIS: Attagene CIS-FACTORIAL HepG2 Assay for human Signal Transducer and Activator of Transcription 3 (STAT3) (AID 2282963; active = hit-call score of the fitted dose curve at least 0.9, where 1 is the maximum; inactive = score below 0.9). The following applies: HepG2, Attagene cis-factorial STAT3 reporter transcription; actives raise or lower the signal. A digest of the protocol:
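Uses human liver HepG2 transiently carrying cis-regulated reporter transcription units. Following 24 h dosing, reporter mRNA induction was detected by RT-PCR and capillary electrophoresis, analysed bidirectionally versus DMSO.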

In assay [6] the target is Hepatocyte nuclear factor 4-alpha (Homo sapiens) (UniProt P41235). Nature of the assay: ATG_HNF4a_TRANS: Attagene TRANS-FACTORIAL HepG2 Assay for human Hepatocyte Nuclear Factor 4 alpha (HNF4a) (AID 2282982). The following applies: HepG2 HNF4a transactivation reporter, mRNA readout. The essentials:
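Using HepG2 liver cells transfected with GAL4-UAS reporter units, chemical-induced mRNA increases were assessed after 24 hours. Fluorescent RT-PCR fragments were separated by capillary electrophoresis and compared with DMSO negative controls.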

Assay [7] in a line: ATG_M_06_TRANS: Attagene TRANS-FACTORIAL HepG2 Assay for M06 Transcription Factor (Internal Marker) (AID 2282983).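 Note: reporter transcript level by RT-PCR then capillary electrophoresis fluorescence.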 The settings on record: HepG2 Attagene TRANS M06 internal marker reporter. The essentials: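 Read-out: fluorescent reporter cDNA fragments resolved by capillary electrophoresis after RT-PCR and HpaI cut. Source cells were HepG2 carrying transfected multi-reporter GAL4 constructs, dosed 24 h. Increase over DMSO control analysed.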

Assay [8] addresses Transcriptional activator Myb (Homo sapiens) (UniProt P10242). Briefly: ATG_Myb_CIS: Attagene CIS-FACTORIAL HepG2 Assay for human Myeloblastosis (Myb) Proto-Oncogene Transcription Factor (AID 2282986; active = hit-call score of the fitted dose curve at least 0.9, where 1 is the maximum; inactive = score below 0.9). The following applies: HepG2 Attagene CIS-FACTORIAL Myb reporter transcription; actives raise or lower the signal. The essentials:
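Using HepG2 liver cells bearing transiently transfected cis-promoter reporter constructs, the assay measures induction or loss of reporter mRNA after 24 hours of dosing. Detection used fluorescently labeled RT-PCR products separated by capillary electrophoresis.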

Assay [9] deals with Peroxisome proliferator-activated receptor gamma (Homo sapiens) (UniProt P37231). Briefly: ATG_PPARg_TRANS: Attagene TRANS-FACTORIAL HepG2 Assay for human Peroxisome Proliferator-activated Receptor-gamma (PPARg) (AID 2283007). The essentials:
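Chimeric NR-Gal4 transactivation is measured in transiently transfected HepG2 cells by reporter mRNA induction at 24 h. Detection uses RT-PCR with fluorescent labelling and capillary electrophoresis; DMSO defines baseline.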

Assay [10] can be described thus: TOX21_p53_BLA_p2_viability: Viability Assessment in the Tox21 HCT-116 p53 Agonism Beta-lactamase Assay, Phase 2 (AID 2283591).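 Note: actives lower the ATP signal meaning cytotoxicity.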 A digest of the protocol: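 HCT-116 p53-bla cells (4000/well) rested 5 h at 37C, then received compounds in DMSO (217-fold dilution) for 16 h at 37C, 5% CO2. After the CCF4 read, CellTiter-Glo was added; ATP luminescence was read after 30 min at room temperature.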

Assay [11] deals with Cellular tumor antigen p53 (Homo sapiens) (UniProt P04637). Nature of the assay: TOX21_p53_BLA_p2_ratio: Tox21 HCT-116 p53 Agonism Beta-lactamase Assay, Ratio, Phase 2 (AID 2283592). The essentials: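 Readout: blue/green (460/530 nm) FRET emission ratio after 2 h CCF4-AM loading at room temperature, excitation 405 nm. HCT116 p53 bla cells, 16 h compound exposure at 37C, 5% CO2; agonist direction fitted against DMSO baseline.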
Cellular tumor antigen p53 (Homo sapiens), sequence (P04637 whole entry, looked up): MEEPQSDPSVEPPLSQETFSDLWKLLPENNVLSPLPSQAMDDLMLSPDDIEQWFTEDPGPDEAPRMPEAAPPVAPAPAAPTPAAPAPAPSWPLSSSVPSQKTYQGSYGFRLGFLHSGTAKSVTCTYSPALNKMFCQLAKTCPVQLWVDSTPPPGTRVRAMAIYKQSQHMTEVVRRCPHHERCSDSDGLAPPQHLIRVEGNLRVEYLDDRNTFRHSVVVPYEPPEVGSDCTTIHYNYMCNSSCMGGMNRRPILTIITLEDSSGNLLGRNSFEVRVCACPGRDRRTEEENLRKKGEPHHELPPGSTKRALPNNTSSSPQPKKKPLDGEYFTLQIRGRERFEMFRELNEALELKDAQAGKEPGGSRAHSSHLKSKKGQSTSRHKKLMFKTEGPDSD

Assay [12] has the same target. Nature of the assay: TOX21_p53_BLA_p3_ratio: Tox21 HCT-116 p53 Agonism Beta-lactamase Assay, Ratio, Phase 3 (AID 2283596). The essentials: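 Cells were seeded at 4000/well, rested 5 h at 37C, then dosed with DMSO compound solutions (217-fold dilution) for 16 h. CCF4-AM substrate was loaded for 2 h at room temperature, and the 460/530 nm emission ratio was fitted for gain of signal versus DMSO.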

Assay [13] can be described thus: TOX21_p53_BLA_p4_viability: Viability Assessment in the Tox21 HCT-116 p53 Agonism Beta-lactamase Assay, Phase 4 (AID 2283597).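 Note: hits lower the luminescence signal meaning cytotoxicity.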 A digest of the protocol:
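ATP content by CellTiter-Glo luminescence, 30 min RT, read after the beta-lactamase ratio step. Cells: HCT116, 4000/well, compound added after 5 h, exposure 16 h at 37C. Signal loss = reduced viability.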

Assay [14] has as its target Cellular tumor antigen p53 (Homo sapiens) (UniProt P04637). Nature of the assay: TOX21_p53_BLA_p5_ratio: Tox21 HCT-116 p53 Agonism Beta-lactamase Assay, Ratio, Phase 5 (AID 2283599). The essentials:
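HCT-116 cells carrying a p53-inducible beta-lactamase reporter were seeded at 4000 cells/well and dosed after 5 h with compound in DMSO (217-fold dilution). After 16 h at 37C, CCF4-AM substrate was added for 2 h, and the 460/530 nm emission ratio was scored as gain-of-signal versus DMSO.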

The nature of assay [15]: TOX21_p53_BLA_p5_viability: Viability Assessment in the Tox21 HCT-116 p53 Agonism Beta-lactamase Assay, Phase 5 (AID 2283600). A digest of the protocol: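 ATP luminescence (CellTiter-Glo, 30 min, RT) served as the viability read-out, with loss of signal indicating cytotoxicity. Compounds in DMSO were pinned at a 217-fold dilution onto 4000 cells/well and incubated 16 h, 37C.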

For assay [16], the target named is Cellular tumor antigen p53 (Homo sapiens) (UniProt P04637). Nature of the assay: TOX21_p53_BLA_p4_ratio: Tox21 HCT-116 p53 Agonism Beta-lactamase Assay, Ratio, Phase 4 (AID 2283601). A digest of the protocol:
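HCT116 cells carrying an inducible beta-lactamase reporter were plated at 4000 cells/well, rested 5 h, then exposed to compounds in DMSO (217-fold dilution) for 16 h at 37C. CCF4-AM substrate was loaded 2 h at room temperature; 460/530 nm emission ratio scored gain-of-signal versus DMSO.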

A short description of assay [17]: ACEA_ER_AUC_viability: ACEA Biosciences xCELLigence Real-Time Cell Analysis on Estrogen Receptor Agonism for Viability (AID 2283782).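 Note: hit means loss of impedance signal meaning reduced cell growth or viability.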 The essentials: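 Continuous-exposure impedance cell analysis uses T-47D cells in charcoal-stripped serum, eight 1:4 dilutions topping at 100 uM final, biological duplicate. Area under the growth curve at 80 h is fitted against DMSO baseline.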

A short description of assay [18]: ATG_NFI_CIS: Attagene CIS-FACTORIAL HepG2 Assay for human Nuclear Factor I (NFI) (AID 2282989; active = hit-call score of the fitted dose curve at least 0.9, where 1 is the maximum; inactive = score below 0.9). The settings on record: HepG2 cis-regulatory reporter, NFI response element transcription; actives raise or lower the signal. The essentials: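 HepG2, transient MRTU, 24 h exposure; RNA→cDNA→PCR→FAM label→HpaI→CE fluorescence. Bidirectional fit, DMSO = baseline.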
Assay [19] can be described thus: ATG_M_32_TRANS: Attagene TRANS-FACTORIAL HepG2 Assay for M32 Transcription Factor (Internal Marker) (AID 2282984).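 Note: transcript level of a background control reporter unit measured by RT-PCR and capillary electrophoresis.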 The following applies: HepG2 Attagene TRANS M32 internal marker reporter. A digest of the protocol: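 Fluorescence-detected mRNA induction, HepG2 liver cells, 24 h after dosing. Multiple GAL4-UAS reporter units introduced by transient transfection; background-control endpoint analysed for gain of signal against DMSO.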

In assay [20] the target is human Retinoid X Receptor beta (RXRb), RXRB (gene 6257) (UniProt P28702). Nature of the assay: ATG_RXRb_TRANS: Attagene TRANS-FACTORIAL HepG2 Assay for human Retinoid X Receptor beta (RXRb) (AID 2283013). A digest of the protocol:
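Read-out: reporter mRNA induction via RT-PCR plus capillary electrophoresis fluorescence, analysed as signal increase relative to DMSO. Cells were human HepG2, transiently transfected with GAL4-UAS reporter constructs and chimeric receptor-Gal4 fusions, dosed for 24 h.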

Hepatocyte nuclear factor 4-alpha (Homo sapiens), sequence (P41235 whole entry, looked up, the tested form may be a part): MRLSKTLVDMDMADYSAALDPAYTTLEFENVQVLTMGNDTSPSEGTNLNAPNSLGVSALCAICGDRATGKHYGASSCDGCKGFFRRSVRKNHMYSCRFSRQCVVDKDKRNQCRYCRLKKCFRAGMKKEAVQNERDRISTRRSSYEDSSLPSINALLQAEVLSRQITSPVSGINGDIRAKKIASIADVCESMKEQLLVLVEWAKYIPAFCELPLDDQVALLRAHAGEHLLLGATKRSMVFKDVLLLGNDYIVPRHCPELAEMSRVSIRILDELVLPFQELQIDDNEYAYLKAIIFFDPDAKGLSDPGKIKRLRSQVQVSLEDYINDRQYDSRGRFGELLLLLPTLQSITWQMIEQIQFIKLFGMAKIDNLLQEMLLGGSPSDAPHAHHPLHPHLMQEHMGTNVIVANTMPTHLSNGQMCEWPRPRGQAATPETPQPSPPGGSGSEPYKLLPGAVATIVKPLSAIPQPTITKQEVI
Transcriptional activator Myb (Homo sapiens), sequence (P10242 whole entry, looked up): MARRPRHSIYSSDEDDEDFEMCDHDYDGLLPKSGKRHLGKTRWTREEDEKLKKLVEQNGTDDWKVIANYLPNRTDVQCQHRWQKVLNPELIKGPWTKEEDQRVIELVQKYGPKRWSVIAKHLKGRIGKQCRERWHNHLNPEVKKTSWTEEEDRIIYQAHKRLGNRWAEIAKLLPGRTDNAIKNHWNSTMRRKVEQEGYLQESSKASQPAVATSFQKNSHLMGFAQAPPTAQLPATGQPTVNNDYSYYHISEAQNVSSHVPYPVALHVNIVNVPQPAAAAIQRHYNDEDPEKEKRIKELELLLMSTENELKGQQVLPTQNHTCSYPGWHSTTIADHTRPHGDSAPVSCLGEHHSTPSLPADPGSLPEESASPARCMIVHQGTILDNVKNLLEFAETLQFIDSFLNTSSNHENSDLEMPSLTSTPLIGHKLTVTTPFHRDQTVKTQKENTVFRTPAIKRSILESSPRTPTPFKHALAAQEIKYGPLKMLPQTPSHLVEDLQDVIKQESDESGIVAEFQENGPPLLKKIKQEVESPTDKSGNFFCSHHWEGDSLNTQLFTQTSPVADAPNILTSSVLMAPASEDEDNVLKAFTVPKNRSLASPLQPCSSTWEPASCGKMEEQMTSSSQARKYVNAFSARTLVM
human Retinoid X Receptor beta (RXRb), RXRB (gene 6257), sequence (P28702 whole entry, looked up, the tested form may be a part): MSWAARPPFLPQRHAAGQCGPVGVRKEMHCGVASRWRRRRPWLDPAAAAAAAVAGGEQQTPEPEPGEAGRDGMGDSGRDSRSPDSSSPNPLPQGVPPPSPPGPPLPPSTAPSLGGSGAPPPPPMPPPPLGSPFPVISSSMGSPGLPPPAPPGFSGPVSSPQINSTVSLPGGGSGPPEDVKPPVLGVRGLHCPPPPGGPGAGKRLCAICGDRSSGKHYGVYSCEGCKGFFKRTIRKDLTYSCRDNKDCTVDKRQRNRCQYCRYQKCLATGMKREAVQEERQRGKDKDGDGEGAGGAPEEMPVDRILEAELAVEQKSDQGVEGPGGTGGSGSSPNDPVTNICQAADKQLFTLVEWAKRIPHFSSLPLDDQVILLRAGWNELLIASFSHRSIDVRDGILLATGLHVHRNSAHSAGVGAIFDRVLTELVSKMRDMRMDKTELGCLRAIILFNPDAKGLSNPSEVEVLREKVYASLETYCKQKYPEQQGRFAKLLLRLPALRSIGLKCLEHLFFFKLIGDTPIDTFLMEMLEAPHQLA
Peroxisome proliferator-activated receptor gamma (Homo sapiens), sequence (P37231 whole entry, looked up, the tested form may be a part): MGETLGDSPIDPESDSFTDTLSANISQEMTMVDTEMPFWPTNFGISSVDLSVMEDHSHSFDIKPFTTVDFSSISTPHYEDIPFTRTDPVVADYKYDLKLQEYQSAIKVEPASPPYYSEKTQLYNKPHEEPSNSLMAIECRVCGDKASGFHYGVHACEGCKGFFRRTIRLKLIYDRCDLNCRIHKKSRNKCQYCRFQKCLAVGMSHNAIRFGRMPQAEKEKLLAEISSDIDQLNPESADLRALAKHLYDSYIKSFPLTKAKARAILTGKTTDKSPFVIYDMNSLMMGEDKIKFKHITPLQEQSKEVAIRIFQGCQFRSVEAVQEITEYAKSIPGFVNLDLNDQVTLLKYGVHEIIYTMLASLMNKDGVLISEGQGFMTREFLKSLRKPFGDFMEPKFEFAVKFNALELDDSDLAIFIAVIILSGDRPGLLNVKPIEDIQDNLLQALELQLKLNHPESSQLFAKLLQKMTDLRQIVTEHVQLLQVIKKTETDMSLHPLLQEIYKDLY
Signal transducer and activator of transcription 3 (Homo sapiens), sequence (P40763 whole entry, looked up): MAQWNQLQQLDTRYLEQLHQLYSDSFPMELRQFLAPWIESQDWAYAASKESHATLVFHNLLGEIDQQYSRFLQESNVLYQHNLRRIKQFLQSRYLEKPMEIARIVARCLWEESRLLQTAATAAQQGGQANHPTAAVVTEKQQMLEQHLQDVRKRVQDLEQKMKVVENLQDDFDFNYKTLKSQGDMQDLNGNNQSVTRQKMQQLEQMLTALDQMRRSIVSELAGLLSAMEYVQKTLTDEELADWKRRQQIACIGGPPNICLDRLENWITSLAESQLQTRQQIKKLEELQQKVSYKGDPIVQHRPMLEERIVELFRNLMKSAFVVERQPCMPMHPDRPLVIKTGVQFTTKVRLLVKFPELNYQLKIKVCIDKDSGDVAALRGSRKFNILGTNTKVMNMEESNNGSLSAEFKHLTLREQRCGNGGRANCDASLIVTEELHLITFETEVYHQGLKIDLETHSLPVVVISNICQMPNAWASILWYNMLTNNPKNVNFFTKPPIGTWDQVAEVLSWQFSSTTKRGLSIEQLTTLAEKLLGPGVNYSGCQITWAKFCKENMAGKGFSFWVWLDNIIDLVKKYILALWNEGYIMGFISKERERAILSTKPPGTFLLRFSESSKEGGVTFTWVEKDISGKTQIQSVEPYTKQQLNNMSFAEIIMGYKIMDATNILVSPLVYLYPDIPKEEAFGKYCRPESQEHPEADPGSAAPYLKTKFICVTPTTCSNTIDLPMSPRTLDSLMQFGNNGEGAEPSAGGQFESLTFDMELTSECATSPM
Transcription factor Sp1 (Homo sapiens), sequence (P08047 whole entry, looked up): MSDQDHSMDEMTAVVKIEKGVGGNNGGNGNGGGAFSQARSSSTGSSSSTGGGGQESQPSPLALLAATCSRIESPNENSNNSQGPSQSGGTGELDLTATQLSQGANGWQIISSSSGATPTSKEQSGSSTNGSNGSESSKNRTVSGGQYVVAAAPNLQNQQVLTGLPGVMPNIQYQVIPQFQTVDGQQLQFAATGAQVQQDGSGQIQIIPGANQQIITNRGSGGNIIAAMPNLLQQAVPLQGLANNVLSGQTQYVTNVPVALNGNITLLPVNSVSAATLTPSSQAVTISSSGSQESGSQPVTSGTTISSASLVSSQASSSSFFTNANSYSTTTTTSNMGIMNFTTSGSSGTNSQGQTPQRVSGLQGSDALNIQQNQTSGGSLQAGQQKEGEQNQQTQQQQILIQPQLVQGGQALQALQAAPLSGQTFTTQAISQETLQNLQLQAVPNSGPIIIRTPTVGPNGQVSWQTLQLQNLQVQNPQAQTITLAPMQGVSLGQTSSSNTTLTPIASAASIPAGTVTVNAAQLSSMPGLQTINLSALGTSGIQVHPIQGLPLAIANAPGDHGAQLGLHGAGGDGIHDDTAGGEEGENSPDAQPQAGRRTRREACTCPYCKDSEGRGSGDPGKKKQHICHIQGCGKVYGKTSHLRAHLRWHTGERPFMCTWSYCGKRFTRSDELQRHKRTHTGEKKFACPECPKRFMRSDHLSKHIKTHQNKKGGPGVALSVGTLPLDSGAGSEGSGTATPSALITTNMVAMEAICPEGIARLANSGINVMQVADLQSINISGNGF

Consider `[Cl][Sb]([Cl])[Cl]`, for which the result in assay [1], in assay [2], in assay [3], in assay [4], in assay [5] and in assay [6] was inactive. Besides, the compound was called inactive in assay [7], in [8], in assay [9], in assay [10], in [11] and in assay [12]. Moreover, the result in assay [13], in [14], in assay [15] and in assay [16] was inactive. Moreover, the concentration at half-maximal activity (AC50) in assay [17] was 87.8 µM (active).
As to `C=C(Cl)Cl`, the compound was called inactive in assay [1], in assay [2], in assay [3], in [4], in assay [6] and in [7]. Moreover, the outcome in [18], in assay [9], in [10], in assay [13] and in assay [15] was inactive.
As to `Cc1ccc(N(SC(F)(Cl)Cl)S(=O)(=O)N(C)C)cc1`, the outcome in assay [2], in assay [5], in assay [6], in assay [7], in [19] and in [8] was inactive. The compound was called inactive in assay [9], in assay [20], in assay [10], in assay [11], in [12] and in assay [14]. Moreover, in assay [15], the call was inactive. Moreover, the figures for the AC50 in assay [18], in assay [13] and in assay [16] were 17.3 µM (active), 87.1 µM (active) and 44.8 µM (active), respectively.
Turning to `c1ccc(P(c2ccccc2)c2ccccc2)cc1`, the outcome in assay [1], in [2], in assay [4], in [7], in assay [19] and in [8] was inactive. Moreover, the compound was classed as inactive in assay [18], in assay [9], in [10], in assay [13], in assay [14] and in [15]. In addition, the AC50 in [20] is 38.6 µM (active); in [17], 82.9 µM (active).
For the compound `CCCCCCCCCCCCCCCC[N+](C)(C)C`, the AC50 in assay [1] was 48.5 µM (active); in [6], 27.6 µM (active); in [8] it was 24.5 µM (active); in assay [9], 27.4 µM (active); in [17], 10.9 µM (active). In addition, the outcome in assay [2], in [3], in assay [4], in [5], in [7] and in assay [19] was inactive. For the same compound, the result in assay [18] and in assay [20] was inactive.

A word on the AC50: it is the midpoint of the concentration-response curve, whichever way the signal moves.
